Reference: PubChem BioAssay (EPA / NIEHS)
Active and inactive are the calls of the source. The calls were made as follows: active = hit-call score of the fitted dose curve at least 0.9, where 1 is the maximum; inactive = score below 0.9.

experiment: BSK_SAg_PBMCCytotoxicity: PBMC Cytotoxicity Assessment in the BioMAP Diversity Plus: SAg Assay (AID 2283093); details: primary human HUVEC with PBMC;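 also: fitted both ways against DMSO so a hit may be loss or gain of signal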
Protocol: BSK_SAg is a cell-based, multiplexed-readout assay that uses umbilical vein endothelium and peripheral blood mononuclear cells, a human vascular primary cell co-culture, with measurements taken at 24 hours after chemical dosing in a 96-well plate.BSK_SAg_PBMCCytotoxicity is an assay component measured in the BSK_SAg assay. It measures Alamar blue related to cell death using Alamar Blue Reduction technology.Data from the assay component BSK_SAg_PBMCCytotoxicity was analyzed into 1 assay endpoint. This assay endpoint, BSK_SAg_PBMCCytotoxicity, was analyzed with bidirectional fitting relative to DMSO as the negative control and baseline of activity. Using a type of viability reporter, gain or loss-of-signal activity can be used to understand changes in the viability. Furthermore, this assay endpoint can be referred to as a secondary readout, because this assay has produced multiple assay endpoints where this one serves a viability function. To generalize the intended target to other relatable targets, this assay endpoint is annotated to the cell cycle intended target family, where the subfamily is cytotoxicity.
The levels of cell surface (or secreted, indicated by the prefix "s") biomarker endpoints were measured by ELISA. Overt cytotoxicity to cells in confluent adherent cultures (all systems other than the BT system) was assessed by measuring total protein levels using sulforhodamine B (SRB) staining in parallel cultures at the time of biomarker measurements, indicated as SRB endpoints. For proliferation assays for adherent cell types, individual cell types are cultured at sub-confluence and relative cell numbers quantified by SRB staining at time points optimized for each system (48 h: 3C and CASM3C systems; 72 h: BT and HDF3CGF systems; 96 h: SAg system). SRB was performed by staining cells with 0.1% SRB after fixation with 10% TCA and reading wells at 560 nm.Viability and proliferation of PBMC (T cells) was quantified by Alamar Blue reduction for the SAg and BT systems. For PBMC viability (referred to as PBMC Cytotoxicity within the assay endpoint names), cells were plated (75,000/well in a 96-well plate) and then chemical samples added for 1 h before addition of activators, SEB and TSST-1 (20 ng/mL final concentration each). Cells were incubated for 90 h. Then, Alamar Blue (20 uL/well) (Invitrogen, Cat DAL1100) was added for 6 h, and the plates were read with a fluorescence microplate reader at 546/580 nm (excitation/emission). For PBMC proliferation, cells were plated and activated as above but incubated for only 16 h prior to addition of Alamar Blue. Plates were read after 6 h.

| Compound | AC50 | outcome |
| --- | --- | --- |
| CN(C)CCCN1c2ccccc2Sc2ccc(Cl)cc21 | 16.4 µM (active) | – |
| Nc1nc(=S)c2[nH]cnc2[nH]1 | – | inactive |
| CCCC[C@H]1CN(CC2CCOCC2)C(=O)OC12CCN(C1(C)CCN(C(=O)c3c(C)ncnc3C)CC1)CC2 | – | inactive |
| N[C@@H](Cc1c[nH]c2ccccc12)C(=O)O | – | inactive |
| CN(C)C(=O)NC1(c2ccccc2)CCN(CC[C@@]2(c3ccc(F)c(F)c3)CN(C(=O)c3ccccc3)CCO2)CC1 | – | inactive |
| CCCCCCCCCCCCCCCCO | – | inactive |
| OCC(O)CO | – | inactive |
| CCN(CC)CCOc1ccc(C(=C(Cl)c2ccccc2)c2ccccc2)cc1 | 6.29 µM (active) | – |
| CCCCCCCCCC[N+](C)(C)[O-] | – | inactive |
| Oc1ccc(O)cc1 | 12.8 µM (active) | – |
| COc1ccc(C(=O)Nc2nc3ccccc3c(NCc3ccccc3)c2C#N)cc1 | – | inactive |
| COC(=O)CCC(=O)OC | – | inactive |
| CN(C)CCCN(C)CCCN(C)C | – | inactive |
| CC(=O)OC1CC(C)OC(C)O1 (stereo not given) | – | inactive |
| NC1CCCCC1 | – | inactive |
| NCCOCCOCCN | – | inactive |
| O=C(O)c1[nH]n(-c2ccc(S(=O)(=O)O)cc2)c(=O)c1N=Nc1ccc(S(=O)(=O)O)cc1 | – | inactive |
| CC(C)c1cccc(C(C)C)c1NC(=O)NS(=O)(=O)c1cc(C(C)(C)O)co1 | – | inactive |
| CC(N)=O | – | inactive |
| Cc1cc(Cc2ccc(N)c(C)c2)ccc1N | – | inactive |

| Compound | AC50 | outcome |
| --- | --- | --- |
| NC=O | – | inactive |
| CC(=O)[C@@]1(O)CC[C@H]2[C@@H]3CCC4=CC(=O)CC[C@]4(C)[C@H]3CC[C@@]21C | – | inactive |
| CCCC(=O)O | – | inactive |
| Cc1c(C)c2c(c(C)c1O)CCC(C)(COc1ccc(CC3SC(=O)NC3=O)cc1)O2 (stereo not given) | 20 µM (active) | – |
| CC(C)NCC(O)c1ccc(O)c(O)c1 (stereo not given) | 13.5 µM (active) | – |
| CCCCCCCC(=O)OC | – | inactive |
| C#CC(O)C(CC)CCCC (stereo not given) | – | inactive |
| O=Cc1ccccc1C=O | – | inactive |
| CO[C@@H]1COCC[C@@H]1N[C@@H]1CC[C@@](C(=O)N2CCc3ncc(C(F)(F)F)cc3C2)(C(C)C)C1 | – | inactive |
| Nc1nc(Cl)nc2c1ncn2[C@H]1C[C@H](O)[C@@H](CO)O1 | 0.642 µM (active) | – |
| Cc1ccc(C(C)(C)C)c(O)c1 | – | inactive |
| COC(=O)CCCC(=O)OC | – | inactive |
| Cn1cnc2c1c(=O)[nH]c(=O)n2C | – | inactive |
| CCCCc1nc2cccnc2n1Cc1ccc(-c2ccccc2-c2nnn[nH]2)cc1 | – | inactive |
| CC(=O)O[C@]1(C(C)=O)CC[C@H]2[C@@H]3C=C(Cl)C4=CC(=O)[C@@H]5C[C@@H]5[C@]4(C)[C@H]3CC[C@@]21C | – | inactive |
| Cc1occc(=O)c1O | – | inactive |
| CC(=O)OCC(COC(C)=O)OC(C)=O | – | inactive |
| CC(=O)S[C@H](C(=O)N[C@H]1Cc2ccccc2[C@H]2CCC[C@@H](C(=O)O)N2C1=O)C(C)C | – | inactive |
| S=c1[nH]c2ccccc2s1 | – | inactive |
| O=C1NC(=O)C(c2ccccc2)(c2ccccc2)N1 | – | inactive |
